Screening data deposited in PubChem BioAssay by National Center for Advancing Translational Sciences (NCATS).
DT40 TDP1 no CPT = qHTS for Inhibitors of human tyrosyl-DNA phosphodiesterase 1 (TDP1): qHTS in cells in absence of CPT; DT40 Tdp1-/- hTDP1 cells, no CPT, ATP luminescence, 48 h; Potency, µM (highest dose often 46.2 µM), for inactives: top-dose activity change, negative = growth inhibition, actives largely listed as inhibitors; hit rate 15% among 420,000; further: potency means the concentration at half of the fitted maximal effect; on the % scale 0 is the no-effect control and ±100 the full control effect; nearly all actives have a fitted effect of over 55% in size
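No-CPT arm: Tdp1-/-;hTDP1 DT40 cells (400/well) plus compounds, incubated ≥48 hr at 37 °C. Readout CellTiter-Glo luminescence.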
ClpP mod = qHTS Assay for Activators of ClpP; ATP-dependent Clp protease proteolytic subunit (Bacillus subtilis (strain 168)), P80244; hit rate 1.9% among 340,000; AID 651965, 2013; Potency, µM (titrated, usually from 57.5 µM), for the others: at the highest dose activity change, negative = active; purified B. subtilis ClpP, FRET peptide cleavage, 20 min; active means well fitted falling curve with a large enough effect; inconclusive means small, poorly fitted or top-dose-only effect; inactive means no such curve, though single readings can be large or run the other way; further: potency means the concentration at half of the fitted maximal effect; the source files actives as falling curves though it sought activators and does not explain the sign; nearly all actives have a fitted effect of over 65% in size
Target sequence (P80244 whole entry, looked up): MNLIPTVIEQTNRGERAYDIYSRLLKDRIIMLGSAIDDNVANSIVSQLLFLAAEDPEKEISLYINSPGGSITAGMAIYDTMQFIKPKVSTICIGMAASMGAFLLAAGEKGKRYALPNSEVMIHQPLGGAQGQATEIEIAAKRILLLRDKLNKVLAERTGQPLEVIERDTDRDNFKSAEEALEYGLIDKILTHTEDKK
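Purified B. subtilis ClpP, 10 microg/mL final in Tris/HCl pH8 with KCl, BSA, glycerol and Tween-20, cleaved an Abz/nitrotyrosine-quenched decapeptide. Fluorescence (ex 320, em 430) was read at 0 and 20 min at room temperature. Delta was normalized to 5.8 microM ADEP and DMSO/no-enzyme controls.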
TDP1 cell CPT = qHTS for Inhibitors of human tyrosyl-DNA phosphodiesterase 1 (TDP1): qHTS in cells in presence of CPT; Potency, µM (highest dose often 46.2 µM), inactives show at the top dose activity change, negative = growth inhibition, usual class: inhibitors; AID 686979, 2013; chicken DT40 Tdp1-/-;hTDP1 cells + 20 nM CPT, ATP luminescence, 48 h; hit rate 12% among 420,000; further: potency means the concentration at half of the fitted maximal effect; on the % scale 0 is the no-effect control and ±100 the full control effect; nearly all actives have a fitted effect of over 55% in size
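Chicken DT40 Tdp1-/- cells stably complemented with human TDP1 were seeded at 400 cells/well in medium containing 20 nM camptothecin, exposed to pin-transferred compounds, and grown at 37 °C for at least 48 hr. Viability was read as ATP luminescence.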
DRD3 agonist = qHTS of D3 Dopamine Receptor Agonist: qHTS. max activation, %. D3R DiscoveRx beta-arrestin cells, luminescence, 90 min. D(3) dopamine receptor (Homo sapiens), P35462. hit rate 0.58% among 410,000; in the data active means max activation above about 30%; further: 0% is about no effect
Target sequence (P35462 whole entry, looked up): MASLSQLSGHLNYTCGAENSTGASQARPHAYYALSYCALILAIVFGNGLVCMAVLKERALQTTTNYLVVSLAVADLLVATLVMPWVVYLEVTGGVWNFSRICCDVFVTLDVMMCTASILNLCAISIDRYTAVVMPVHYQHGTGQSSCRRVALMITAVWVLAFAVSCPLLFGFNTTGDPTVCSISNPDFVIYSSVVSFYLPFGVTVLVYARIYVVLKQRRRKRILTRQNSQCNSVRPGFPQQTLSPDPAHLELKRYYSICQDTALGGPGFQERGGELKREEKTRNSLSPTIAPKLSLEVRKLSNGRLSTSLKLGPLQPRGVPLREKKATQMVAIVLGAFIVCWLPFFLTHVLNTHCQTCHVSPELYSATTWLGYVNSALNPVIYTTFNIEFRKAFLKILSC
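Agonist-mode cell screen: cells plated at 1500/well and incubated overnight at 37 °C, then exposed to library compounds for 90 min at 37 °C. Detection reagent was added for 30–60 min at room temperature, and luminescence was read.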
DRD3 antagonist = qHTS of D3 Dopamine Receptor Antagonist: qHTS; hit rate 2.5% among 360,000; max response, negative = inhibition, %; D3R cells, DiscoveRx beta-arrestin luminescence, antagonist mode; active compounds read low; in the data active means max response below about -50%; inconclusive means no clear call, values can overlap the other calls; further: on the % scale 0 is the no-effect control and ±100 the full control effect
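Cells plated overnight at 1500 cells/well, then exposed to library compounds with dopamine controls for 90 minutes at 37 degrees C. DiscoveRx reagent added for 30–60 minutes at room temperature; luminescence read, quantitative HTS format.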
IL-1B inflam inh = qHTS for Inhibitors of Inflammasome Signaling: IL-1-beta AlphaLISA Primary Screen; hit rate 4.7% among 360,000; activity change, % at 57.5 µM; THP-1 LPS/ATP IL-1B secretion, AlphaLISA, 16 h; active compounds read low; in the data active means activity change below about -50%; inconclusive means mostly about -30% to -49%; further: on the % scale 0 is the no-effect control and ±100 the full control effect
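Secreted IL-1B measured by AlphaLISA bead assay after 16 h compound exposure of THP-1 cells; compounds (final up to 57.5 uM) added 1 h before LPS (250 ng/mL) and ATP (1.25 mM) stimulation; lower signal means less secretion.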
* hit, by the source's call; ? = inconclusive; / = not tested or not shown; [ ] = dose if it differs, or a comment. Only some compounds are listed: those with a hit (about 21% of all), similar ones and a draw of the others. Unless noted, the call rests on the fitted dose curve; in most records, active means well fitted inhibition curve with a large enough effect; inconclusive means small, poorly fitted or top-dose-only effect; inactive means flat fitted curve, though single readings scatter.

SMILES	DT40 TDP1 no CPT	ClpP mod	TDP1 cell CPT	DRD3 agonist	DRD3 antagonist	IL-1B inflam inh
Cc1ccc(NC(=O)Cn2c(=O)n(CCC(=O)N3CCc4ccccc4C3)c(=O)c3ccccc32)cc1	16µM*	-3%	18µM*	-8	/	/
CCn1cc(S(=O)(=O)c2ccc(C)cc2C)c(=O)c2cc(F)c(N3CCCC3)cc21	?	32µM*	?	-4	/	/
COc1cc(=O)n2c(c1C(=O)NC(C)c1ccco1)CCN(CC=C(C)C)CC2 (configuration not stated)	-5%	/	-12%	/	/	/
CC(C)C1N=C2c3ccccc3N=C(SCC(=O)NCc3ccc(Cl)cc3)N2C1=O (configuration not stated)	?	4%	?	-6	/	/
CCCCNC(=O)C[C@@H]1C[C@@]2(C(=O)OCC)CCCC=C2N(CCc2ccc(OC)c(OC)c2)C1=O	18µM*	2%	1.5µM*	3	-17	4
Cc1cc(C)cc(CC(=O)N2CCC2(C)C(=O)NS(=O)(=O)c2ccc(C(C)(C)C)cc2)c1 (configuration not stated)	-9%	-3%	-23%	3	90	42
CCOC(=O)c1oc2ccccc2c1NC(=O)CN1CCN(C)CC1	-4%	-24%	8%	2	12	-3
Cc1nc(N2CCN(c3ccccn3)CC2)c2c(C)c(C(=O)N3CCN(c4ccccc4F)CC3)sc2n1	21µM*	/	?	3	58	?
Cc1cccn2c(=O)c3cc(C(=O)NCCc4ccccc4)c(=N)n(Cc4ccco4)c3nc12	10µM*	/	21µM*	-16	-100*	4
COc1cccc(C(=O)N=c2sc3c(C)ccc(OC)c3n2C)c1	?	4%	-1%	2	2	22
COc1ccc(Cl)cc1Nc1ncnc2c1nc1n2CCCC1	16µM*	-4%	12µM*	3	/	/
CCOc1ccc(N(CC(=O)Nc2ccc(C)cc2)S(=O)(=O)c2c(C)[nH]c(=O)[nH]c2=O)cc1	-3%	0%	3%	-2	-15	-4
Cc1nc2c(OCc3cccc(Cl)c3)cccn2c1N(C)Cc1cccs1	16µM*	-10%	21µM*	-7	-21	-20
CN(C)C(=O)c1cc(C(=O)c2c(F)cccc2F)c[nH]1	-1%	/	-26%	3	2	-3
Cc1cc(N2CCN(C)CC2)nc(-c2ccccc2O)n1	11%	4%	5%	-10	-28	?
O=P(Cc1cccc2ccccc12)(c1ccccc1)c1ccccc1	21µM*	/	?	-8	-3	-9
CN1CC[C@@]2(CCCN(C(=O)c3cc(C(F)(F)F)cc(C(F)(F)F)c3)C2)C1	-10%	/	26%	/	/	/
CN(C)c1ccc(-c2ccc3ncnc(N4CCNCC4)c3c2)cc1	?	/	-6%	/	/	/
O=C(c1ccccc1)c1cn(Cc2ccc(F)cc2)c2ccccc2c1=O	?	0%	?	6	/	/
Nc1nc(N=Nc2ccc(O)cc2)cc(=O)[nH]1	?	-1%	-8%	-22	-90*	-27
Cc1sc(NC(=O)c2cccc(N3C(=O)CCC3=O)c2)nc1-c1ccccc1	?	-3%	-5%	15	14	-57*
O=C(N/N=C/c1cccc(C(F)(F)F)c1)c1cc2c(s1)-c1ccccc1CC2	?	?	?	1	6	0
O=C(Nc1ccc(Br)cc1F)N1CCC2(CC1)Oc1ccccc1C(=O)N2Cc1ccccc1F	16µM*	1%	?	0	/	/
NS(=O)(=O)c1ccc(CNC(=O)CNC(=O)c2ccc(Br)o2)cc1	-2%	1%	1%	27	-7	-5
c1ccc(CCn2nnnc2C(c2cccnc2)N2CCN(c3nc4ccccc4s3)CC2)cc1 (configuration not stated)	11µM*	-9%	18µM*	8	10	-64*
SMILES	DT40 TDP1 no CPT	ClpP mod	TDP1 cell CPT	DRD3 agonist	DRD3 antagonist	IL-1B inflam inh
COc1ccc(-c2csc(N(CCCN(C)C)C(=O)c3ccccc3Cl)n2)cc1	?	/	?	-24	-71*	-72*
COc1cccc(NC(=O)CN(C)C(=O)CCCc2nc3ccccc3c(=O)[nH]2)c1	17%	1%	-24%	-5	22	13
COC(=O)/C(=N/Nc1ccccc1)N1CCCc2ccccc21	?	?	?	4	-3	-27
COC(=O)[C@@]12C[C@@H](CC(=O)NCCCCc3ccccc3)C(=O)N(Cc3ccc4c(c3)OCO4)C1=CCC(C)(C)C2	13µM*	-2%	?	-9	-16	-76*
CC1CCc2[nH]c3ccc(C(=O)N4CCCC(C(F)(F)F)C4)cc3c2C1 (configuration not stated)	16µM*	-8%	?	1	-20	-62*
C/C=C1\C2C=C(C)C[C@@]1(N)c1ccc(=O)[nH]c1C2	-1%	/	19%	/	/	/
c1ccc(-c2nnc3ccc(N4CCC5(CC4)OCCO5)nn23)cc1	?	-2%	?	7	-4	7
COC(=O)c1sccc1-n1cc2c(c1-c1ccccc1)c(=O)n(C)c(=O)n2C	21µM*	1%	?	-7	0	2
COc1ccc(CC2(CO)CCN(Cc3cnn(-c4ccc(F)cc4)c3)CC2)cc1	?	0%	-16%	-14	-23	22
O=c1c2cccnc2n(Cc2ccc(Cl)cc2)c(=O)n1Cc1ccc(F)cc1	8.2µM*	-10%	?	1	/	/
COc1c(C)cccc1C(=O)Nc1ccc(N2CCOCC2)c(Cl)c1	?	-1%	?	-15	17	-69*
COc1ccccc1NC(CC(=O)c1ccccc1)C(=O)OCC(=O)c1ccc(C)c(C)c1 (configuration not stated)	16µM*	1%	10µM*	-13	2	5
O=C(NCCN1CCOCC1)c1cc(-c2ccc(Br)cc2)on1	-5%	0%	-28%	8	17	6
O=C(COC(=O)/C=C/c1ccc([N+](=O)[O-])cc1)NC1CCCCC1	-26%	-4%	-13%	-2	-4	12
CCCCCCN1C[C@@H](n2cc(C3CC3)nn2)[C@H](O)C[C@@H]1c1ccc(OC)cc1	15µM*	-18%	18µM*	1	-2	?
Cc1cc(OCC(=O)OC(C)C(=O)NC2CC2)c(C(C)C)cc1Cl (configuration not stated)	?	0%	?	-3	0	9
CN(C)c1ncnc2ccc(-c3ccoc3)cc12	?	/	18µM*	/	/	/
CCn1cc2nc(SCC(=O)Nc3ccc(C)cc3C)n(Cc3ccc(C)cc3)c(=O)c2n1	5.2µM*	0%	3.7µM*	-21	/	/
CCN(CC(=O)NCc1ccc(Cl)cc1)C(=O)CNS(=O)(=O)c1ccc(NC(C)=O)cc1	0%	-1%	-24%	9	3	11
COc1ccc(Nc2nc(Cl)nc(Nc3ccc(OC)cc3)n2)cc1	?	/	-6%	8	0	-24
